The values that follow are results of earlier work, collected in PubChem BioAssay AID977611.

Where “and” joins values, the source holds several entries; their conditions need not be identical. Identical values can stand only once. The campaign covered roughly 3,900 compounds. About 3,900 (100%) were called active. No cut-off is given here; in the data, nearly all actives have Kd up to about 4200 µM. So high a share suggests a set chosen from earlier hits. The list shows a part of the results.

The term Kd denotes the free concentration of one partner at which half of the binding sites on the other are occupied at equilibrium, for simple one-to-one binding.

The nature of this series: PubChem AID 977611. The following applies: PDB protein-ligand complexes, literature Kd.
In the case of `O=P(O)(O)OC1C(OP(=O)(O)O)C(OP(=O)(O)O)C(OP(=O)(O)O)C(OP(=O)(O)O)C1OP(=O)(O)O` (stereo not drawn), the Kd is 180 nM (active).

On to `NC(=O)c1ccc[n+]([C@@H]2O[C@H](COP(=O)([O-])OP(=O)(O)OC[C@H]3O[C@@H](n4cnc5c(N)ncnc54)[C@H](O)[C@@H]3O)[C@@H](O)[C@H]2O)c1`, for which the Kd was 80 µM (active) and 63.7 µM (active).

On to `Nc1ncnc2c1ncn2[C@@H]1O[C@H](COP(=O)(O)OP(=O)(O)O)[C@H]2O[C@]3(O[C@H]21)C([N+](=O)[O-])=CC([N+](=O)[O-])=CC3[N+](=O)[O-]` (stereo partly drawn), for which the dissociation constant (Kd) is 2100 nM (active).
